According to PubChem BioAssay (Tox21):
Inconclusive results are not listed. Calls of active or inactive are those of the source. Unless noted, the call rests on the fitted dose curve.

Key:
[1] = Nuclear factor erythroid 2-related factor 2/antioxidant responsive element (Nrf2/ARE) small molecule agonists: qHTS cell viability counter screen in human keratinocytes (AID 1919968; active means well fitted curve in the direction sought with a large enough effect in the repeat runs; an effect the other way counts as inactive or inconclusive; further: nearly all actives have a fitted effect of over 55% in size)
Method in brief: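 KeratinoSens HaCaT cells, 1,500/well, preincubated 5 h, then exposed to compounds in DMSO for 23 h at 37 C/5% CO2. Viability read as CellTiter-Fluor fluorescence after 1 h, in the same wells as the ARE-luciferase read.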

[2] = Nuclear factor erythroid 2-related factor 2/antioxidant responsive element (Nrf2/ARE) small molecule agonists: luciferase reporter gene qHTS assay in human keratinocytes (AID 1919969); further: nearly all actives have a fitted effect of over 35% in size
[3] = target: KiSS-1 receptor (Homo sapiens) (UniProt Q969F8); test: Human kisspeptin (KISS1R) small molecule agonists, calcium flux assay in KISS1R-HEK293 cells (AID 1920064; active means well fitted curve in the direction sought with a large enough effect in the repeat runs; an effect the other way counts as inactive or inconclusive)
Method in brief: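 HEK293 cells stably expressing human KISS1R were loaded with calcium dye for 1 h at 37 C, then given compound; fluorescence (Ex/Em 480/540) was read kinetically for 3 min. Fifteen concentrations, triplicate.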

[4] = G protein-coupled receptor (GPCR) small molecule agonists, calcium flux assay: HEK293 wild type cell line counter screen (AID 1920065)
Method in brief: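 Wild-type HEK293 cells plated 18 h, loaded with calcium dye 1 h at 37 C, then compounds added in agonist mode (ATP as positive control). Kinetic fluorescence Ex/Em 480/540 recorded 3 min at 1 sec intervals; 15 concentrations, triplicate.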

[5] = p53 small molecule agonists, cell-based qHTS assay with human liver microsomes (AID 1963577);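 further: p53 response element beta-lactamase reporter cells with liver microsomes plus NADPH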
Method in brief: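 With metabolic activation: human liver microsomes (0.5 mg/mL final) plus NADPH (0.5 mg/mL final) added alongside compounds to p53RE-bla cells; 16 h 37 C exposure; beta-lactamase read by LiveBLAzer fluorescence.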

[6] = p53 small molecule agonists, cell-based qHTS assay with rat liver microsomes (AID 1963578)
Method in brief: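 Metabolic activation by rat liver microsomes and NADPH, each 0.5 mg/mL final, added right after compounds to p53RE-bla reporter cells (4,000/well, plated 5 h earlier). 16 h at 37 C, then LiveBLAzer substrate for 2 h at room temperature in the dark; fluorescence read-out.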

[7] = p53 small molecule agonists, cell-based qHTS assay with human liver microsomes: qHTS cell viability counter screen (AID 1963579); further: nearly all actives have a fitted effect of over 45% in size
Method in brief: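 Metabolic activation used human liver microsomes and NADPH, both 0.5 mg/mL final, over 16 hours at 37 C on p53RE-bla cells (4,000/well). Cytotoxicity measured by CellTiter-Glo luminescence, 30 min at room temperature.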

[8] = p53 small molecule agonists, cell-based qHTS assay with rat liver microsomes: qHTS cell viability counter screen (AID 1963580); further: nearly all actives have a fitted effect of over 45% in size
Method in brief: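 p53RE-bla HCT-116 cells were exposed 16 h at 37 C to compounds with rat liver microsomes (0.5 mg/mL) and NADPH (0.5 mg/mL). Viability was measured in the same wells as ATP content by CellTiter-Glo luminescence.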

[9] = p53 small molecule agonists, cell-based qHTS assay (AID 1963582; active means well fitted activation curve with a large enough effect in the signal ratio in the repeat runs, not every such curve was filed as active; the % refers to the signal ratio)
Method in brief: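 p53RE-bla reporter cells, compounds added in DMSO after 5 h plating, incubated 16 h at 37 C. Beta-lactamase read via 2 h room-temperature LiveBLAzer B/G FRET substrate, fluorescence intensity.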

[10] = target: 5-hydroxytryptamine receptor 2A (Homo sapiens) (UniProt P28223); test: 5-hydroxytryptamine receptor 2A (HTR2A) small molecule antagonists, cell-based qHTS assay (AID 1963586); further: nearly all actives have a fitted effect of over 45% in size
Method in brief: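 Antagonist-mode intracellular calcium assay: DOI (4 nM) added after 5 min compound pre-incubation at room temperature to dye-loaded HTR2A-CHO cells. Fluorescence followed for 3 min, sampled every second.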

[11] = target: 5-hydroxytryptamine receptor 2A (Homo sapiens) (UniProt P28223); test: 5-hydroxytryptamine receptor 2A (HTR2A) small molecule agonists, cell-based qHTS assay (AID 1963587); further: nearly all actives have a fitted effect of over 30% in size
Method in brief: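 CHO cells stably expressing human HTR2A, plated 18 h, loaded with calcium dye 1 h at 37 C. Agonist mode: compounds added and intracellular calcium fluorescence recorded kinetically for 2 min at 1 sec intervals.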

[12] = target: Muscarinic acetylcholine receptor M1 (Homo sapiens) (UniProt P11229); test: Cholinergic receptor muscarinic 1 (CHRM1) small molecule antagonists, cell-based qHTS assay (AID 1963588); further: nearly all actives have a fitted effect of over 40% in size
Method in brief: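 CHRM1-CHO calcium-flux assay, antagonist mode. Cells were seeded 18 h, dye-loaded 1 h at 37 C and given compound for 5 min at RT, then acetylcholine was added at 50nM. FDSS fluorescence was read 3 min; 15 concentrations, three runs.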

[13] = target: Muscarinic acetylcholine receptor M1 (Homo sapiens) (UniProt P11229); test: Cholinergic receptor muscarinic 1 (CHRM1) small molecule agonists, cell-based qHTS assay (AID 1963589); further: nearly all actives have a fitted effect of over 35% in size
Method in brief: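 CHO cells stably expressing human CHRM1 were loaded with calcium dye for 1 h at 37 C, then compound was added in agonist mode. Intracellular calcium fluorescence was followed kinetically at 1 s intervals. Fifteen concentrations were tested in three independent runs.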

[14] = cAMP Responsive Elements (CRE) small molecule agonists, cell-based qHTS assay (AID 1963590)
Method in brief: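 CRE-bla HEK 293T cells, 2,000/well in DMEM with 10% dialyzed FBS and 25 mM HEPES, pre-incubated 18 h at 37 C, then exposed to compound 3 h at 37 C. Beta-lactamase reporter read with LiveBLAzer B/G FRET substrate after 2 h at room temperature.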

[15] = cAMP Responsive Elements (CRE) small molecule antagonists, cell-based qHTS assay (AID 1963591; active means well fitted inhibition curve with a large enough effect in the signal ratio in the repeat runs, not every such curve was filed as active; the % refers to the signal ratio)
Method in brief: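 CRE-bla HEK293T cells plated 18 h, then given compound plus NKH477 at 0.25 uM final for 3 h at 37C. Beta-lactamase reporter read with LiveBLAzer B/G FRET substrate after 2 h at room temperature.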

[16] = target: Beta-2 adrenergic receptor (Homo sapiens) (UniProt P07550); test: Adrenergic beta2 receptor (ADRB2) small molecule antagonists, cell-based qHTS assay (AID 1963592); further: series mostly up to about 92 µM; nearly all actives have a fitted effect of over 50% in size
Method in brief: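 Cells (CHO, stable ADRB2 overexpression) incubated 18-20hr at 37C; compounds added from DMSO; agonist mix (1nM isoproterenol, 100uM IBMX, 25uM Ro-20-1724) added; 0.5hr RT; d2-cAMP and anti-cAMP-cryptate added; 1hr RT; 665/615 nm read.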

[17] = target: Beta-2 adrenergic receptor (Homo sapiens) (UniProt P07550); test: Adrenergic beta2 receptor (ADRB2) small molecule agonists, cell-based qHTS assay (AID 1963593);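 further: CHO cells stably overexpressing human ADRB2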
Method in brief: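 CHO cells stably over-expressing ADRB2 were plated overnight at 37C, then dosed with compounds plus a stimulation mix containing 100uM IBMX and 25uM Ro-20-1724 for 0.5hr at room temperature. cAMP was measured by HTRF competition, 1hr.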

[18] = target: D(2) dopamine receptor (Homo sapiens) (UniProt P14416); test: Dopamine D2 receptor (DRD2) small molecule agonists, cell-based qHTS assay (AID 1963594); further: nearly all actives have a fitted effect of over 35% in size
Method in brief: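 HEK293 cells stably expressing human DRD2, pre-treated with PDE inhibitor Ro20-1724 (0.1 mM final) and compound 10 min at room temperature, then stimulated with NKH477 (200nM […]) for 30 min. cAMP read by HTRF (665/620 nm).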

[19] = target: D(2) dopamine receptor (Homo sapiens) (UniProt P14416); test: Dopamine D2 receptor (DRD2) small molecule antagonists, cell-based qHTS assay (AID 1963595; active means well fitted inhibition curve with a large enough effect in the signal ratio in the repeat runs, with a control signal flat; the % refers to the signal ratio)
Method in brief: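 Antagonism was scored as restored cAMP in HEK293-DRD2 cells. These cells were stimulated with 200 nM NKH477 and 12 nM quinpirole for 30 min at room temperature, in the presence of 0.1 mM Ro20-1724.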

[20] = p53 small molecule agonists, cell-based qHTS assay: qHTS cell viability counter screen (AID 1963581); further: nearly all actives have a fitted effect of over 45% in size
Method in brief: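 p53RE-bla HCT-116 cells, compounds added 5 h after plating and incubated 16 h at 37 C. Cytotoxicity measured in the same wells as intracellular ATP by CellTiter-Glo luminescence after 30 min at room temperature.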

Measured: Potency

Sequence of 5-hydroxytryptamine receptor 2A (Homo sapiens) (P28223 whole entry, looked up): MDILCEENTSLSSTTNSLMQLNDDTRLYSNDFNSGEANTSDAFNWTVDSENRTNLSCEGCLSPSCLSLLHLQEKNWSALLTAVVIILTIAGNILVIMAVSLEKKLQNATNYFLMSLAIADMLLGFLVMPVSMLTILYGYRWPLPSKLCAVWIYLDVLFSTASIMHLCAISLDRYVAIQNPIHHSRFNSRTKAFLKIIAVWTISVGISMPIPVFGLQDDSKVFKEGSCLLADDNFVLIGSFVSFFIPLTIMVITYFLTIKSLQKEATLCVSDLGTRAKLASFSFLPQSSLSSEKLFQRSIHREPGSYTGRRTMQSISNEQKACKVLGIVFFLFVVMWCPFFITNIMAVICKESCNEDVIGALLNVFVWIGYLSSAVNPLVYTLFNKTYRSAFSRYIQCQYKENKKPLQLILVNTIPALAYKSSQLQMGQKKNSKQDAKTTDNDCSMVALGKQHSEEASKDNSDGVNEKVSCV
Sequence of D(2) dopamine receptor (Homo sapiens) (P14416 whole entry, looked up): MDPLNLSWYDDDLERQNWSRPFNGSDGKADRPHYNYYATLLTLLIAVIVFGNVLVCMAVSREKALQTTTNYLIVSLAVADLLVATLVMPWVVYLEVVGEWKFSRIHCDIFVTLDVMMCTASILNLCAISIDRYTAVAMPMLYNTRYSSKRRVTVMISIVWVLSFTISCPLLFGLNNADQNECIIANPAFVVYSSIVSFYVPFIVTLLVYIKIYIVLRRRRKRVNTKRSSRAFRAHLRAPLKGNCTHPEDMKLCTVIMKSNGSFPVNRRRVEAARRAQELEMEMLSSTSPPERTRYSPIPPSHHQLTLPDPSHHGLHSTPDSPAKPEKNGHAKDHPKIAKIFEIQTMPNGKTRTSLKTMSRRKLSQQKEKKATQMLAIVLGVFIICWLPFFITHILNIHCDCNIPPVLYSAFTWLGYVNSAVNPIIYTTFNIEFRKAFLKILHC
Sequence of Beta-2 adrenergic receptor (Homo sapiens) (P07550 whole entry, looked up): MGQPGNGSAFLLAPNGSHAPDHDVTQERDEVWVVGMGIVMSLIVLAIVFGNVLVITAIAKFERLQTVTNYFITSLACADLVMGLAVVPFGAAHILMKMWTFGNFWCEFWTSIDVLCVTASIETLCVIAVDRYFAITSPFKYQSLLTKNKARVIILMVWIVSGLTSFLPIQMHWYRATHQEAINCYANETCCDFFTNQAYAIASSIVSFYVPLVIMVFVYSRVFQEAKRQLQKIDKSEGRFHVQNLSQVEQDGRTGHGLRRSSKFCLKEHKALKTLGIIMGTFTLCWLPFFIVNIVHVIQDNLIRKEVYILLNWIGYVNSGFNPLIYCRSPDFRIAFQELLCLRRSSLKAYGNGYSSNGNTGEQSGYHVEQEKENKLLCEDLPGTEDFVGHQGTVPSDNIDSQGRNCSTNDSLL
Sequence of KiSS-1 receptor (Homo sapiens) (Q969F8 whole entry, looked up): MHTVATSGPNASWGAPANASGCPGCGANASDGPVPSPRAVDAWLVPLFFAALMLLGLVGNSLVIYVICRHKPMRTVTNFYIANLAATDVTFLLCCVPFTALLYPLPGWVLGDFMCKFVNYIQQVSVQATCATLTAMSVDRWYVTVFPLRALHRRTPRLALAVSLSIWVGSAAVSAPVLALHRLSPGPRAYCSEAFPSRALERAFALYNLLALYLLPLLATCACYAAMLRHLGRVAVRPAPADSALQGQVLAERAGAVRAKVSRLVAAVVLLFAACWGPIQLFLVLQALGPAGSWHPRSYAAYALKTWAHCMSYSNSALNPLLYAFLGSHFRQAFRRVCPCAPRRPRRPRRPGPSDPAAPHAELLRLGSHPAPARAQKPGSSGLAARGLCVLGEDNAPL
Sequence of Muscarinic acetylcholine receptor M1 (Homo sapiens) (P11229 whole entry, looked up): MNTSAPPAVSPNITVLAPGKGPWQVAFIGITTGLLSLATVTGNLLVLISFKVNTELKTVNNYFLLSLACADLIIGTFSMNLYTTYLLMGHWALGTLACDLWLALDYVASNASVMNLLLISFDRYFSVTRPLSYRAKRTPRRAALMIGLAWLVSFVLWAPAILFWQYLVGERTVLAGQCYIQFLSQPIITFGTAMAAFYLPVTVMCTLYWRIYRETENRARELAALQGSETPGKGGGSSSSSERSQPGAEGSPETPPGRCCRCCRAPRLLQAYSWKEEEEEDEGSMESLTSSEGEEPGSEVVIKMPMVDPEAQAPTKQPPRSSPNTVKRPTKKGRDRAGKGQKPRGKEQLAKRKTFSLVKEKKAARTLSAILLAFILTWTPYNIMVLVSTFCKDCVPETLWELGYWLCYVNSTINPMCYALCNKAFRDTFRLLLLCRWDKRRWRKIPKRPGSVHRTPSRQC

O=C1CCCCCCCCCCCCCC1
not listed: [20]
inactive: all other assays above

O=C(O)c1cccc(C(=O)O)c1C(=O)O
not listed: [8] | [11] | [15] | [18] | [20]
inactive: all other assays above

CC1(N)CCC(C(C)(C)N)CC1 (stereo not given)
not listed: [10] | [11] | [17]
inactive: all other assays above

CC(C)C/C=C(\C=O)c1ccccc1
not listed: [10] | [17]
inactive: all other assays above

NCC1CCC(C(=O)Oc2ccc(CCC(=O)O)cc2)CC1 (stereo not given)
not listed: [10] | [11] | [12] | [13] | [17]
inactive: all other assays above

CC(=O)Nc1ccn(C2COC(COC(=O)c3ccccc3)O2)c(=O)n1 (stereo not given)
not listed: [9] | [11] | [13] | [14] | [15] | [17]
inactive: all other assays above

Cc1ccc(N(CC2=NCCN2)c2cccc(O)c2)cc1
not listed: [10] | [11] | [12] | [13] | [19]
inactive: all other assays above

CCCCOc1ccc(OCCCN2CCOCC2)cc1
not listed: [8] | [9] | [10] | [11] | [12] | [13] | [15] | [18]
inactive: all other assays above
